Results as given in PubChem BioAssay (Tox21).
Inconclusive results are not listed. Calls of active or inactive are those of the source. Unless noted, the call rests on the fitted dose curve; in most records, active means well fitted curve in the direction sought with a large enough effect in the repeat runs; inconclusive means weak or mixed curves; inactive means no such curve, though single readings can be large; an effect the other way counts as inactive or inconclusive.

What was measured:
[1] = qHTS assay to identify small molecule agonists of the TGF-beta/Smad signaling pathway - cell viability counter screen (AID 1346829); further: top concentration of the series differs between compounds; nearly all actives have a fitted effect of over 45% in size
In short: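 Same-well cytotoxicity: CellTiter-Glo added after the 2 hr room-temperature beta-lactamase substrate step, luminescence measured 30 min later; cells had 5 hr of compound at 37 C.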

[2] = qHTS assay to identify small molecule agonists of the TGF-beta/Smad signaling pathway (AID 1346859; active means well fitted activation curve with a large enough effect in the signal ratio in the repeat runs, not every such curve was filed as active; the % refers to the signal ratio; further: series mostly up to about 77 µM)
In short: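 Screening used HEK 293T SBE-bla cells at 4,000/well. Test agents: 5 hr, 37 C. Detection: FRET substrate, 2 hr RT, then excitation 405 nm with emissions at 460 and 530 nm.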

[3] = target: Thyrotropin-releasing hormone receptor (Homo sapiens) (UniProt P34981); assay: qHTS assay to identify small molecule antagonists of the thyrotropin-releasing hormone receptor (TRHR) signaling pathway (AID 1346877; active means well fitted inhibition curve with a large enough effect in the repeat runs, not every such curve was filed as active; further: series mostly up to about 51 µM)
In short: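 TRHR-expressing HEK293 cells were seeded, cultured 18 h at 37 °C, then loaded with calcium dye for 2 h. Compounds were pre-incubated 5 min at room temperature before 1 nM TRH (final) was added, and kinetic fluorescence was recorded for 3 min.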

[4] = target: Thyrotropin-releasing hormone receptor (Homo sapiens) (UniProt P34981); assay: qHTS assay to identify small molecule agonists of the thyrotropin-releasing hormone receptor (TRHR) signaling pathway (AID 1346891; calls by dose curve; further: series mostly up to about 58 µM)
In short: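 Readout was intracellular calcium fluorescence in TRHR-Hek293 cells. Cells were incubated 18 h, dye-loaded 2 h at 37 °C, and treated with compound in agonist mode.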

[5] = Human pregnane X receptor (PXR) small molecule agonists, qHTS cell viability counter screen (AID 1346977); further: nearly all actives have a fitted effect of over 50% in size
In short: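 In each well, the PXR reporter HepG2 line was checked for viability: CellTiter-Fluor reagent added 23hr post-dosing, fluorescence read after 1hr incubation at 37C.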

[6] = Caspase-3/7 induction in HepG2 cells by small molecules, qHTS assay (AID 1346978); further: nearly all actives have a fitted effect of over 15% in size
In short: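 Wild-type HepG2 cells (2,000/well) were settled 5 h at 37 C, 5% CO2, then exposed to compounds in DMSO for 17 h. Caspase-3/7 activity was read by luminescence 30 min after adding Caspase-Glo 3/7 reagent at room temperature.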

[7] = Caspase-3/7 induction in CHO-K1 cells by small molecules, qHTS cell viability counter screen (AID 1346979); further: nearly all actives have a fitted effect of over 35% in size
In short: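 Following a 5hr settling period, CHO-K1 cells at 1,500 per well received DMSO-dissolved compounds. Cell viability was quantified 16hr later by CellTiter-Fluor fluorescence, measured after 1hr with reagent at 37C.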

[8] = Caspase-3/7 induction in CHO-K1 cells by small molecules, qHTS assay (AID 1346980); further: nearly all actives have a fitted effect of over 15% in size
In short: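 Wild-type cells were seeded at 1,500 per well and settled 5 hr at 37 C, 5% CO2, then exposed to DMSO-dissolved compounds for 17 hr. Caspase-Glo 3/7 reagent was added, and luminescence was read after 30min at room temperature.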

[9] = Caspase-3/7 induction in HepG2 cells by small molecules, qHTS cell viability counter screen (AID 1346981); further: series mostly up to about 92 µM; nearly all actives have a fitted effect of over 30% in size
In short: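 Wild-type HepG2 cells (2,000/well) were allowed to settle for 5 hr at 37 C, 5% CO2, then dosed with compounds in DMSO by pin transfer. After 16 hr at 37 C, CellTiter-Fluor was added and fluorescence read 1 hr later.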

[10] = target: Nuclear receptor subfamily 1 group I member 2 (Homo sapiens) (UniProt O75469); assay: Human pregnane X receptor (PXR) small molecule agonists, qHTS assay (AID 1346982); further: nearly all actives have a fitted effect of over 35% in size; further: potency means the concentration at half of the fitted maximal effect
In short: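 PXR-Luc HepG2 cells (CYP3A4 promoter-driven luciferase) were seeded in medium with 5% charcoal-stripped FBS, left 5 hr at 37 C, then exposed to compounds in DMSO for 24 hr. Luminescence was read after ONE-Glo addition.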
On the % scale 0 is the no-effect control and ±100 the full control effect.

Sequence of Nuclear receptor subfamily 1 group I member 2 (Homo sapiens) (O75469 whole entry, looked up): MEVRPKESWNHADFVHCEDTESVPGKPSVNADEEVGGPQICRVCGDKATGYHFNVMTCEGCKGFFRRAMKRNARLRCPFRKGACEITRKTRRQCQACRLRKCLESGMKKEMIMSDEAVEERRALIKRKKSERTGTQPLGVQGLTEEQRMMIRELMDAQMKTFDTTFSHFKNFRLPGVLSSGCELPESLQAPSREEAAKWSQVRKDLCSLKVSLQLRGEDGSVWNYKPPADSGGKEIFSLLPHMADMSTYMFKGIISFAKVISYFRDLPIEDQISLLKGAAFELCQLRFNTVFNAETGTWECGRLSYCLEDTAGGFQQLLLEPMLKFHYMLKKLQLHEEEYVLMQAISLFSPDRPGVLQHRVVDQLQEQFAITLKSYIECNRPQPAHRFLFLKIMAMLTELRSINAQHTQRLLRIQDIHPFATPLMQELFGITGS
Sequence of Thyrotropin-releasing hormone receptor (Homo sapiens) (P34981 whole entry, looked up): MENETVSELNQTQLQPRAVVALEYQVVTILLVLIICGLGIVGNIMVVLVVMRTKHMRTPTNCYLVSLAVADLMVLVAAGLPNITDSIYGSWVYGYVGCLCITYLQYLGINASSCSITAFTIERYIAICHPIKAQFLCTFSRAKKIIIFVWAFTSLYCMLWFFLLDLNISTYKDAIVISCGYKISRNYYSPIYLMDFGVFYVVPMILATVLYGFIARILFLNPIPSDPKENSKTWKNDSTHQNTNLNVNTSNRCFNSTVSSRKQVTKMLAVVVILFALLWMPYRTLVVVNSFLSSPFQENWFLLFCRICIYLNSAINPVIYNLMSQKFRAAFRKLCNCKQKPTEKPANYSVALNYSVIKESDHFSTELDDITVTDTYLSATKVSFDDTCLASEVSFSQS

Nc1ccc(S(=O)(=O)NC(=O)c2ccccc2)cc1
inactive: outcome [1] | outcome [2] | outcome [3] | outcome [4] | Potency [5] | outcome [6] | Potency [7] | outcome [8] | Potency [9] | Potency [10]

c1ccccc1
inactive: outcome [1] | outcome [2] | outcome [3] | outcome [4] | Potency [5] | outcome [6] | Potency [7] | outcome [8] | Potency [9]

CCOC(=O)CCCCCCCCC(=O)OCC
inactive: outcome [1] | outcome [2] | outcome [3] | outcome [4] | Potency [5] | outcome [6] | Potency [7] | outcome [8] | Potency [9] | Potency [10]

C1CCN2C[C@@H]3C[C@@H](CN4CCCC[C@@H]34)[C@H]2C1
inactive: outcome [1] | outcome [2] | outcome [3] | outcome [4] | Potency [5] | outcome [6] | Potency [7] | outcome [8] | Potency [9]

Cc1ccccc1OCC1CO1 (stereo unspecified)
inactive: outcome [1] | outcome [2] | outcome [3] | outcome [4] | Potency [5] | outcome [6] | Potency [7] | outcome [8] | Potency [9] | Potency [10]

Nc1ccc(C(=O)OCC(O)CO)cc1 (stereo unspecified)
inactive: outcome [1] | outcome [2] | outcome [3] | outcome [4] | Potency [5] | outcome [6] | Potency [7] | outcome [8] | Potency [9] | Potency [10]

O=S1(=O)CCCC1
inactive: outcome [1] | outcome [2] | outcome [3] | outcome [4] | Potency [5] | outcome [6] | Potency [7] | outcome [8] | Potency [9] | Potency [10]

O=C1OC(=O)c2cc(Oc3ccc4c(c3)C(=O)OC4=O)ccc21
inactive: outcome [1] | outcome [2] | outcome [3] | outcome [4] | Potency [5] | outcome [6] | outcome [8] | Potency [9] | Potency [10]

CC(C)COC(=O)CCCCC(=O)OCC(C)C
inactive: outcome [1] | outcome [2] | outcome [3] | outcome [4] | Potency [5] | outcome [6] | Potency [7] | outcome [8] | Potency [9] | Potency [10]

CC1=CC[C@H](CC=O)C1(C)C
active: Potency [10] 48.6 µM
inactive: outcome [1] | outcome [2] | outcome [3] | outcome [4] | Potency [5] | outcome [6] | Potency [7] | outcome [8] | Potency [9]

CCCCOC(=O)C(=O)OCCCC
inactive: outcome [1] | outcome [2] | outcome [3] | outcome [4] | Potency [5] | outcome [6] | Potency [7] | outcome [8] | Potency [9] | Potency [10]

C=CC(C)(O)CC/C=C(\C)CC (stereo unspecified)
inactive: outcome [1] | outcome [2] | outcome [3] | outcome [4] | Potency [5] | outcome [6] | Potency [7] | outcome [8] | Potency [9]

Nc1cc(C(=O)O)ccc1Cl
inactive: outcome [1] | outcome [2] | outcome [3] | outcome [4] | Potency [5] | outcome [6] | Potency [7] | outcome [8] | Potency [9] | Potency [10]

O=[Si]=O
inactive: outcome [1] | outcome [2] | outcome [3] | outcome [4] | Potency [5] | outcome [6] | Potency [7] | outcome [8] | Potency [9] | Potency [10]

CC(C)C(=O)c1ccccc1
inactive: outcome [1] | outcome [2] | outcome [3] | outcome [4] | Potency [5] | outcome [6] | Potency [7] | outcome [8] | Potency [9] | Potency [10]

O=C(O)Cc1cccc(-c2cc(CCCCCCc3ccc(O[C@H]4O[C@H](CO)[C@@H](O)[C@H](O)[C@@H]4O)c(-c4cccc(CC(=O)O)c4)c3)ccc2O[C@H]2O[C@H](CO)[C@@H](O)[C@H](O)[C@@H]2O)c1
inactive: activity change, negative = cytotoxicity [1] 10.8% [at 0.29 µM] | activation [2] -0.374% [at 0.29 µM] | activity, negative = inhibition [3] 0.417% [at 0.194 µM] | activation [4] -0.342% [at 0.218 µM] | activity change, negative = cytotoxicity [5] 17.5% [at 0.349 µM] | caspase activation [6] 0.734% [at 0.349 µM] | caspase-3/7 activation [8] 1.55% [at 0.349 µM] | activity change, negative = cytotoxicity [9] 2.65% [at 0.349 µM] | activation [10] -9.1% [at 0.349 µM]

CC1(N)CCC(C(C)(C)N)CC1 (stereo unspecified)
inactive: outcome [1] | outcome [2] | outcome [3] | outcome [4] | Potency [5] | outcome [6] | outcome [8] | Potency [9] | Potency [10]

O=S(=O)(O)c1cc(O)ccc1O
inactive: outcome [1] | outcome [2] | outcome [3] | outcome [4] | Potency [5] | outcome [6] | Potency [7] | outcome [8] | Potency [9]

CO[Si](CCCCl)(OC)OC
inactive: outcome [1] | outcome [2] | outcome [3] | outcome [4] | Potency [5] | outcome [6] | Potency [7] | outcome [8] | Potency [9] | Potency [10]

CC(Cl)COP(=O)(OCC(C)Cl)OCC(C)Cl (stereo unspecified)
active: Potency [10] 13.6 µM
inactive: outcome [1] | outcome [2] | outcome [3] | outcome [4] | Potency [5] | outcome [6] | Potency [7] | outcome [8] | Potency [9]

CCCOC(=O)CCCCC(=O)OCCC
inactive: outcome [1] | outcome [2] | outcome [3] | outcome [4] | Potency [5] | outcome [6] | Potency [7] | outcome [8] | Potency [9] | Potency [10]

CCCCCCCCCCCCCCCC(=O)NCCO
inactive: outcome [1] | outcome [2] | outcome [3] | outcome [4] | Potency [5] | outcome [6] | Potency [7] | outcome [8] | Potency [9]

CCCCCCCC[Si](OCC)(OCC)OCC
inactive: outcome [1] | outcome [2] | outcome [3] | outcome [4] | Potency [5] | outcome [6] | Potency [7] | outcome [8] | Potency [10]

CN(C1CCCCC1)S(=O)(=O)c1ccccc1N
inactive: outcome [1] | outcome [2] | outcome [3] | outcome [4] | Potency [5] | outcome [6] | Potency [7] | outcome [8] | Potency [9]
active: Potency [10] 27.3 µM
